Screening results deposited in PubChem by several laboratories.
The list is not random: actives were taken first. Their share in the collection is about 1%.
VHR inh abs: VHR1 phosphatase inhibitors, primary screen, biochemical, absorbance, uHTS. recombinant VHR phosphatase, pNPP absorbance. inhibition, % at 13.3 µM. 0.52% of 290,000 active; in the data active = inhibition above about 50%
Target sequence (P51452 whole entry, looked up): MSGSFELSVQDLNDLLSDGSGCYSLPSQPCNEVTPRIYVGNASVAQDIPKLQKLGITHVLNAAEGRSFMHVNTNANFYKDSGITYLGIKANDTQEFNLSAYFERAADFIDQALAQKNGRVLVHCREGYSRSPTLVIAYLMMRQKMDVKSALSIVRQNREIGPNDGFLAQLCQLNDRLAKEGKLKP
BioA inh: M. tuberculosis BioA enzyme inhibitors, primary screen, biochemical, plate reader, single point, HTS. purified M. tuberculosis BioA enzyme. inhibition, % at 9.99 µM. 7,8-diaminopelargonic acid synthase BioA (Mycobacterium tuberculosis). 0.096% of 360,000 active; in the data active = inhibition above about 40%
TcdB inh: TcdB glycohydrolase inhibitors, primary screen, biochemical, single point, plate reader. AID 652162, 2013. TcdB glycohydrolase enzymatic assay. inhibition, % at 9.99 µM. Toxin B (Clostridioides difficile), P18177. 0.24% of 350,000 active; in the data active = inhibition above about 10%
Yp Topo-I inh: Yersinia pestis topoisomerase I inhibitors, primary screen, biochemical, cleavage product accumulation, plate reader, single point. Y. pestis Topo-I cleavage product accumulation. activity, % at 10 µM. 0.064% of 360,000 active. AID 504884, 2011; in the data active = activity above about 50%, passing the limit was not always enough
FadD28 FP inh: inhibitors of FadD28 bisubstrate probe binding, primary screen, biochemical, fluorescence polarization, single point; Mycobacterium tuberculosis FadD28 fatty-acid-AMP ligase; inhibition, % at 12.5 µM; 0.22% of 360,000 active; AID 588549, 2011; in the data active = inhibition above about 8.5%, passing the limit was not always enough
MazF activator: activators of E. coli MazEF toxin-antitoxin RNase, primary screen, biochemical, fluorescence, uHTS; Endoribonuclease toxin MazF (Escherichia coli (strain K12)), P0AE70; FAM/BHQ RNA-DNA oligo cleavage fluorescence, 5 h; activation, % at 20 µM; 0.32% of 350,000 active; in the data active = activation above about 50%
Target sequence (P0AE70 whole entry, looked up): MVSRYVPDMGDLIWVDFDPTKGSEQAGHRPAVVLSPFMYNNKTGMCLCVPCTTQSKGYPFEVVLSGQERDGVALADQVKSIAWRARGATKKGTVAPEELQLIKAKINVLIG
Starred values were filed as active, the others as inactive; ? = inconclusive; · = not tested or not shown.

SMILES	VHR inh abs	BioA inh	TcdB inh	Yp Topo-I inh	FadD28 FP inh	MazF activator
CC(C)C(C(=O)NCc1ccco1)N(Cc1ccco1)C(=O)CNS(=O)(=O)c1ccccc1 (stereo not given)	7.4	0.9	0.7	0.2	0.8	8.8
CN(CCC#N)C(=O)CSc1nnc(-c2ccco2)n1N	51.2*	·	-0.1	10.6	-1.2	7.9
CCC(C)OC(=O)c1cc(C)nc2c(Br)cc(Br)cc12 (stereo not given)	58.3*	11.8	·	-0.5	0.4	-2.8
COc1cccc(C(=O)N2CCC(n3nccc3NC(=O)C(OC)c3ccccc3)CC2)c1 (stereo not given)	43.7	0.4	1.9	4.7	-2.6	-1.5
CO[C@@H](CN(C)C(=O)c1ccc2c(c1)OCO2)[C@@H](C)CN([C@@H](C)CO)S(=O)(=O)c1ccc(C)cc1	·	-2.4	-0.6	·	·	·
Cc1ccc(S(=O)(=O)NCC2CCC(C(=O)NC3CCCCC3)CC2)cc1 (stereo not given)	58.2*	0.8	1.3	12.0	-0.8	1.7
COc1ccc(NC(=O)C2CC(=O)N(c3ccccc3C)C2)c(OC)c1 (stereo not given)	58.5*	1.0	0.4	-0.2	0.3	10.4
CC1(C)CC(=O)C(C(c2cccc([N+](=O)[O-])c2)C2C(=O)CC(C)(C)CC2=O)C(=O)C1	-8.0	1.7	1.7	-9.4	-0.4	-1.3
CCN(CC)c1ccc(C=Nc2ccc(C)cc2)c(O)c1	3.3	-1.6	·	-0.5	-4.2	1.7
O=C(O)c1[nH]c2ccccc2c1C(c1cc(Cl)cc([N+](=O)[O-])c1O)c1c(C(=O)O)[nH]c2ccccc12	10.7	1.0	-0.5	-11.2	56.2*	3.6
Cc1ccc(CS(=O)(=O)CCC(=O)NCCN2CCCCC2C)cc1 (stereo not given)	2.7	·	·	-4.9	-2.3	-1.1
C[C@@H]1CN([C@@H](C)CO)S(=O)(=O)c2ccc(-c3ccncc3)cc2O[C@@H]1CN(C)Cc1ccc(Oc2ccccc2)cc1	·	-1.3	14.1*	·	·	·
COC(=O)CCc1ccc(O)cc1	16.5	-1.5	1.3	0.3	-1.1	14.2
O=C(COC(=O)CCC1CCCC1)Nc1ccccc1Br	·	-1.9	-0.1	24.2	-0.5	2.6
CC1CCCN(C(=S)Nc2ccc(F)cc2)C1 (stereo not given)	-12.3	·	12.1*	2.8	-4.1	-0.7
C[C@@H]1CN([C@@H](C)CO)C(=O)c2cc(NC(=O)CCN3CCOCC3)ccc2O[C@H]1CN(C)S(=O)(=O)c1ccccc1	·	0.9	-0.5	·	·	·
O=C(NCc1ccco1)c1sc(=S)n2c1[nH]c(=O)c1ccccc12	15.1	1.5	·	-5.2	?	-0.3
O=C(NCc1ccccc1)c1ccc2c(=O)[nH]c3c(C(=O)NCC4CCCO4)sc(=S)n3c2c1 (stereo not given)	18.4	1.9	0.2	3.9	23.4*	-3.1
O=C(NCc1cccc(F)c1)[C@H]1[C@H](CO)[C@H]2Cn3c(cccc3=O)[C@@H]1N2C(=O)c1cnccn1	·	0.5	0.9	·	·	·
Cc1noc(C)c1NC(=O)Nc1ccc2c(c1)C(=O)N([C@@H](C)CO)C[C@H](C)[C@H](CN(C)Cc1ccc3c(c1)OCO3)O2	·	1.0	0.5	·	·	·
C=CCn1c(SCCN2CCOCC2)nc2c1c(=O)[nH]c(=O)n2C	18.0	-2.3	·	11.0	-0.5	1.5
CN=c1scc(C)n1/N=C/c1ccc(O)cc1	18.0	0.4	·	-10.1	0.5	7.1
COc1cc(/C=N/NC(N)=S)ccc1OC(=O)c1ccc(C)cc1	24.3	·	·	7.1	-18.1	5.2
Cc1ccsc1/C=N/NC(=O)c1nnn(-c2nonc2N)c1C	56.2*	-0.2	-0.8	9.9	·	5.5
O=C(COc1cccc(Cl)c1)N/N=C\c1cc2ccccc2nc1Cl	-8.5	-1.1	·	-2.3	-3.6	147.8*
SMILES	VHR inh abs	BioA inh	TcdB inh	Yp Topo-I inh	FadD28 FP inh	MazF activator
C[C@@H]1CN([C@H](C)CO)S(=O)(=O)c2ccc(-c3ccc(C(=O)N(C)C)cc3)cc2O[C@H]1CN(C)C(=O)Nc1ccccc1F	·	1.7	0.4	·	·	·
Cc1cc(Cl)ccc1OCC(=O)NCCOC(=O)Nc1sc(=S)n(C)c1C	-6.1	·	2.0	16.3	-2.2	3.4
CCOC(=O)c1c(P(=O)(N2CCOCC2)N2CCOCC2)noc1N	53.2*	-1.9	·	-0.3	-3.7	7.4
CCN1CCN(S(=O)(=O)c2ccc3[nH]c(=O)oc3c2)CC1	4.0	1.3	19.3*	-3.2	-2.0	0.7
COc1ccc(CNc2ncnc3c2[nH]c2cc(OC)c(OC)cc23)cc1	-0.1	-0.7	-1.0	-24.4	10.4*	20.9
Cc1ccc(NC(=O)c2cc(=O)c3ccccc3o2)c(C)c1	57.9*	·	-0.5	2.7	-0.4	2.4
COc1ccc2c3c([nH]c2c1)[C@@H](CO)N(Cc1ccncc1)CC31CN(C(=O)Cc2ccncc2)C1	·	·	-1.6	·	·	·
Cc1ccc(-n2c(C)cc(C(=O)Cn3nc(C(=O)O)c4ccccc4c3=O)c2C)cc1	9.0	·	-0.4	79.3*	-3.9	-22.5
C=CCn1c(O)c(N=Nc2ccccc2O)c2ccccc21	·	-2.9	-1.3	-17.5	2.5	310.8*
O=c1[nH]c2ccccc2n1C1=CCCC1	13.9	-0.4	·	6.0	0.7	-5.2
COC(=O)c1sccc1NC(=O)Nc1cccc(C)c1	50.0*	·	1.2	-10.5	-3.0	8.2
C[C@H]1CCCCO[C@H](CN(C)Cc2ccncc2)[C@@H](C)CN([C@@H](C)CO)C(=O)c2cc(NC(=O)c3ccccc3)ccc2O1	·	-0.5	0.8	·	·	·
COc1ccc(C2CC(c3ccccc3)=NN2C(=O)COC(=O)c2cccc(S(=O)(=O)N3CCOCC3)c2)cc1 (stereo not given)	38.4	·	·	60.4*	-0.9	-4.2
O=C(C[C@@H]1C[C@@H]2c3cc(NC(=O)c4ccc5c(c4)OCO5)ccc3O[C@@H]2[C@@H](CO)O1)NCCc1ccccc1	·	-0.6	-6.8	·	·	·
COc1ccc(C(=O)CNc2ccccc2Br)cc1	-15.2	-1.6	0.1	1.3	-0.9	-1.6
OCCCCNCc1ccc(OCc2ccccc2Cl)cc1	14.4	-0.3	·	24.8	-3.0	5.5
O=c1c2ccccc2oc2cc(NCCCN3CCOCC3)ccc12	8.9	1.8	1.1	26.2	-0.4	3.0
CCn1c(=N)c(S(=O)(=O)c2ccc(C)cc2)cc2c(=O)n3ccccc3nc21	52.5*	·	0.6	·	·	·
C[C@@H]1CN([C@@H](C)CO)C(=O)c2cc(C#CCN(C)C)cnc2O[C@H]1CN(C)C(=O)c1cccnc1	·	-0.8	0.2	·	·	·
Cn1c(/C=C/c2ccccc2[N+](=O)[O-])nc2ccccc2c1=O	30.3	0.7	0.3	1.7	-0.7	232.7*
